Data: the supplement of paper PMC10503962

These compounds were tested on Trichuris muris adult worms (assay: mean motility score (Paragon pixel variance) of adult worms (arbitrary units); higher = more motile worms, i.e. less anthelmintic effect; extreme values may be limits of the assay). Settings: 100 µM; 24 h.
Summary of the method: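 Films of 200 frames spaced 100 ms apart were taken on an automated phenotyping platform after worms had spent 24 h at 37°C and 5% CO2. Those worms were single adult Trichuris muris from infected NOD SCID mice, each in a 96-well plate well with 100 μL RPMI-1640 plus antibiotics and drug at 100 μM (1% v/v DMSO). Paragon pixel-variance analysis produced the motility score, averaged over replicate wells. Testing used three worms in three wells per drug across three separate occasions, with vehicle and positive controls.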

Question: How did the mean motility score turn out when `CC12CC3CC(C)(C1)CC(N)(C3)C2.Cl` [memantine hydrochloride] was run?
Answer: 2620

Question: For `CCOC(=O)[C@H](CCc1ccccc1)N[C@@H](C)C(=O)N1Cc2cc(OC)c(OC)cc2C[C@H]1C(=O)O.Cl` [moexipril hydrochloride], which mean motility score is on record?
Answer: 3680

Question: How did the mean motility score turn out when `CN1CCC(=C2c3ccccc3CC(=O)c3sccc32)CC1` [ketotifen] was run?
Answer: 2220

Question: `CC1=C(/C=C/C(C)=C/C=C/C(C)=C/CO)C(C)(C)CCC1` [retinol] was tested. Which mean motility score did it give?
Answer: 2970

Question: For `Nc1nc(N)c2nc(-c3ccccc3)c(N)nc2n1` [triamterene], which mean motility score is on record?
Answer: 2070

Question: Which mean motility score does the source give for `O=C(O)/C=C/C(=O)O` [fumaric acid] here?
Answer: 3100

Question: `Oc1ncc(F)c(O)n1` [fluorouracil] was tested. Which mean motility score did it give?
Answer: 3090

Question: With `COc1ccccc1N1CCN(CCCNc2cc(=O)n(C)c(=O)n2C)CC1` [urapidil] as the compound, how does the mean motility score read?
Answer: 2810

Question: How did the mean motility score turn out when `CSCC[C@H](N)C(=O)O` [methionine] was run?
Answer: 3180

Question: `COc1ccccc1OCCNCC(O)COc1cccc2[nH]c3ccccc3c12` (centres undefined) [carvedilol] was tested. Which mean motility score did it give?
Answer: 35.7

Question: Which mean motility score does the source give for `Cl.Cl.NCCc1c[nH]cn1` [histamine dihydrochloride] here?
Answer: 2750

Question: `COC1=C(OC)C(=O)C(C/C=C(\C)CC/C=C(\C)CC/C=C(\C)CC/C=C(\C)CC/C=C(\C)CC/C=C(\C)CC/C=C(\C)CC/C=C(\C)CC/C=C(\C)CCC=C(C)C)=C(C)C1=O` [ubidecarenone] was tested. Which mean motility score did it give?
Answer: 2770

Question: For `CN(C)CCOC(=O)C(c1ccccc1)C1(O)CCCC1` (centres undefined) [cyclopentolate], which mean motility score is on record?
Answer: 2640

Question: With `CCCc1nc(C(C)(C)O)c(C(=O)OCc2oc(=O)oc2C)n1Cc1ccc(-c2ccccc2-c2nnn[nH]2)cc1` [olmesartan medoxomil] as the compound, how does the mean motility score read?
Answer: 3650
